{"source": "PubChem BioAssay (NCATS)", "note": "Records with an inconclusive call do not appear. The source made the active and inactive calls. Calls follow the shape of the dose curve; as a rule, active = well fitted curve in the direction sought with a large enough effect; inconclusive = small, poorly fitted or top-dose-only effect, or another doubt; inactive = no such curve, though single readings can be large; an effect the other way counts as inactive or inconclusive."}
{"test": "Cell Viability - LYMP1-002 - Assay at 16 hr (AID 948)", "settings": "LYMP1-002 lymphoblastoid cell viability; series mostly up to 92.2 µM", "in_short": "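ATP luminescence (CellTiter-Glo) was measured after 16 hr compound exposure at 37 C of 2500 lymphoblastoid LYMP1-002 cells per well. Concentration-response curves were fitted with the Hill equation to give AC50.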"}
{"smiles": "Cc1ccc(OP(=O)(Oc2ccc(C)cc2)Oc2ccc(C)cc2)cc1", "outcome": "inactive"}
{"smiles": "CN(C)c1ccc(N(C)C)cc1", "outcome": "inactive"}
{"smiles": "ClCC(Cl)Cl", "outcome": "inactive"}
{"smiles": "C=CC(=O)OCCO", "outcome": "inactive"}
{"smiles": "CC(C)Br", "outcome": "inactive"}
{"smiles": "O=[N+]([O-])c1ccc(O)c([N+](=O)[O-])c1", "outcome": "inactive"}
{"smiles": "CC(C)[N+](=O)[O-]", "outcome": "inactive"}
{"smiles": "CCCC[N+](=O)[O-]", "outcome": "inactive"}
{"smiles": "Cc1cc(-c2cc(C)c(N)c(C)c2)cc(C)c1N", "outcome": "inactive"}
{"smiles": "Nc1cc(Cl)ccc1O", "outcome": "inactive"}
{"smiles": "N#CC(Cl)(Cl)Cl", "outcome": "inactive"}
{"smiles": "CCCCC(CC)COC(=O)c1ccc(C(=O)OCC(CC)CCCC)c(C(=O)OCC(CC)CCCC)c1", "note": "(stereo unspecified)", "outcome": "inactive"}
{"smiles": "O=C(O)C(Br)CBr", "note": "(stereo unspecified)", "outcome": "inactive"}
{"smiles": "Nc1c(Br)cc([N+](=O)[O-])cc1[N+](=O)[O-]", "outcome": "inactive"}
{"smiles": "O=[N+]([O-])c1ccccc1CCl", "outcome": "inactive"}
{"smiles": "Cc1cc(C)cc(OP(=O)(Oc2cc(C)cc(C)c2)Oc2cc(C)cc(C)c2)c1", "outcome": "inactive"}
{"smiles": "N#CC(Br)Br", "outcome": "inactive"}
{"smiles": "O=C(O)C(Cl)Br", "note": "(stereo unspecified)", "outcome": "inactive"}
{"smiles": "COP(=S)(OC)SCn1nnc2ccccc2c1=O", "outcome": "inactive"}
{"smiles": "Nc1ccc([N+](=O)[O-])cc1N", "outcome": "inactive"}
{"smiles": "O=C(O)c1cccc(Cl)c1", "outcome": "inactive"}
{"smiles": "Cc1cc(N=Nc2ccccc2C)ccc1N", "outcome": "inactive"}
{"smiles": "OCCCCO", "outcome": "inactive"}
{"smiles": "O=[N+]([O-])c1cc(Cl)c(Cl)c(Cl)c1", "outcome": "inactive"}
{"smiles": "CC(C)(COCC1CO1)COCC1CO1", "note": "(stereo unspecified)", "outcome": "inactive"}
{"smiles": "Cc1ccc2c(c1N)C(=O)c1ccccc1C2=O", "outcome": "inactive"}
{"smiles": "COc1ccccc1N", "outcome": "inactive"}
{"smiles": "CC(C)(C)OOC(=O)c1ccccc1", "outcome": "inactive"}
{"smiles": "c1ccc(N=NNc2ccccc2)cc1", "outcome": "inactive"}
{"smiles": "COC(C)(C)C", "outcome": "inactive"}
{"smiles": "C(CCOCC1CO1)COCC1CO1", "note": "(stereo unspecified)", "outcome": "inactive"}
{"smiles": "O=[N+]([O-])/C=C/c1ccccc1", "outcome": "inactive"}
{"test": "MultiTox-Fluor Cytotoxicity Assay - LYMP1-002 - Live Cells (AID 955)", "settings": "LYMP1-002 lymphoblastoid live-cell protease fluorescence viability; series mostly up to 46.1 µM", "in_short": "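Human lymphoblastoid LYMP1-002 cells, 2500/well in complete medium, rested 5 hr at 37 C, then exposed to compounds for 16 hr at 37 C. Live-cell protease cleavage of GF-AFC read by fluorescence (Ex/Em 405/510) after 60 min at room temperature; AC50 from Hill fits.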"}
{"smiles": "O=C(O)C(Br)Br", "outcome": "inactive"}
{"smiles": "Nc1ccc(Cc2ccc(N)c(Cl)c2)cc1Cl", "outcome": "inactive"}
{"smiles": "CN(C)c1ccc(N(C)C)cc1", "outcome": "inactive"}
{"smiles": "Brc1ccc(Oc2ccc(Br)cc2Br)c(Br)c1", "outcome": "inactive"}
{"smiles": "O=[N+]([O-])c1c(Cl)c(Cl)c(Cl)c(Cl)c1Cl", "outcome": "inactive"}
{"smiles": "C=CC(=O)OCCO", "outcome": "inactive"}
{"smiles": "O=[N+]([O-])c1ccc(O)c([N+](=O)[O-])c1", "outcome": "inactive"}
{"smiles": "CC(C)[N+](=O)[O-]", "outcome": "inactive"}
{"smiles": "CCCC[N+](=O)[O-]", "outcome": "inactive"}
{"smiles": "Cc1cc(-c2cc(C)c(N)c(C)c2)cc(C)c1N", "outcome": "inactive"}
{"smiles": "Nc1cc(Cl)ccc1O", "outcome": "inactive"}
{"smiles": "CCN(N=O)C(N)=O", "outcome": "inactive"}
{"smiles": "CCCCC(CC)COC(=O)c1ccc(C(=O)OCC(CC)CCCC)c(C(=O)OCC(CC)CCCC)c1", "note": "(stereo unspecified)", "outcome": "inactive"}
{"smiles": "O=C(O)C(Br)CBr", "note": "(stereo unspecified)", "outcome": "inactive"}
{"smiles": "Nc1c(Br)cc([N+](=O)[O-])cc1[N+](=O)[O-]", "outcome": "inactive"}
{"smiles": "Cc1cc(C)cc(OP(=O)(Oc2cc(C)cc(C)c2)Oc2cc(C)cc(C)c2)c1", "outcome": "inactive"}
{"smiles": "N#CC(Br)Br", "outcome": "inactive"}
{"smiles": "COP(=S)(OC)SCn1nnc2ccccc2c1=O", "outcome": "inactive"}
{"smiles": "Nc1ccc([N+](=O)[O-])cc1N", "outcome": "inactive"}
{"smiles": "Cc1cc(N=Nc2ccccc2C)ccc1N", "outcome": "inactive"}
{"smiles": "OCCCCO", "outcome": "inactive"}
{"smiles": "CC(C)(COCC1CO1)COCC1CO1", "note": "(stereo unspecified)", "outcome": "inactive"}
{"smiles": "Cc1ccc2c(c1N)C(=O)c1ccccc1C2=O", "outcome": "inactive"}
{"smiles": "COc1ccccc1N", "outcome": "inactive"}
{"smiles": "CC(C)(C)OOC(=O)c1ccccc1", "outcome": "inactive"}
{"smiles": "c1ccc(N=NNc2ccccc2)cc1", "outcome": "inactive"}
{"smiles": "COC(C)(C)C", "outcome": "inactive"}
{"smiles": "C(CCOCC1CO1)COCC1CO1", "note": "(stereo unspecified)", "outcome": "inactive"}
{"smiles": "O=[N+]([O-])/C=C/c1ccccc1", "outcome": "inactive"}
